Results: PubChem BioAssay AID1159580 (chemical genetic matrix, 2015)
Among all 5,500 compounds or so, about 2,000 (36%) were called active. Inconclusive results (about 18%) are left out. Cut-off read from the data, not from the text of the source: active = normalized growth mostly below about 0.91 (no sharp cut-off); inconclusive = no clear call, values can overlap the other calls; inactive = mostly above about 0.92. Some of the results follow.

Test: chemical genetic growth profiling, strain panel (AID 1159580);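 note: tested at 20 µM; growth read once vehicle control cultures reached saturation at 30 °C; 1 = growth at the plate median or of vehicle wells; lower values mean less growth of the strain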
Settings: growth OD

Measured: normalized growth

COc1cc(CNC(=O)CCCC/C=C/C(C)C)ccc1O
inactive: S. cerevisiae deletion strains, locus YJR043C, strain POL32, hits give low values 1 | S. cerevisiae deletion strains, locus YJR066W, strain TOR1, hits give low values 0.95 | S. cerevisiae deletion strains, locus YKL009W, strain mrt4, hits give low values 0.926 | S. cerevisiae deletion strains, locus YKL068W, hits give low values 1.01 | S. cerevisiae deletion strains, locus YKL085W, strain MDH1 (second series), hits give low values 1 | S. cerevisiae deletion strains, locus YKL085W, strain MDH1, hits give low values 1 | S. cerevisiae deletion strains, locus YKL160W, strain elf1, hits give low values 0.97 | S. cerevisiae deletion strains, locus YKL190W, strain CNB1, hits give low values 0.998 | S. cerevisiae deletion strains, locus YKR001C, strain vps1, hits give low values 0.997 | S. cerevisiae deletion strains, locus YKR026C, strain gcn3, hits give low values 0.97 | S. cerevisiae deletion strains, locus YKR091W, strain srl3, hits give low values 0.981 | S. cerevisiae deletion strains, locus YLL001W, strain dnm1, hits give low values 0.955 | S. cerevisiae deletion strains, locus YLL026W, hits give low values 0.987 | S. cerevisiae deletion strains, locus YLL041C, strain sdh2, hits give low values 0.987 | S. cerevisiae deletion strains, locus YLR027C, strain aat2, hits give low values 0.975 | S. cerevisiae deletion strains, locus YLR039C, strain RIC1, hits give low values 1.07 | S. cerevisiae deletion strains, locus YLR058C, strain SHM2, hits give low values 1.02 | S. cerevisiae deletion strains, locus YLR102C, strain apc9, hits give low values 0.986 | S. cerevisiae deletion strains, locus YLR113W, strain HOG1, hits give low values 1.02 | S. cerevisiae deletion strains, locus YLR221C, strain rsa3, hits give low values 0.978 | S. cerevisiae deletion strains, locus YLR258W, strain gsy2, hits give low values 0.986 | S. cerevisiae deletion strains, locus YLR262C, strain YPT6 (second series), hits give low values 0.966 | S. cerevisiae deletion strains, locus YLR262C, strain YPT6, hits give low values 1.11 | S. cerevisiae deletion strains, locus YLR268W, strain sec22, hits give low values 0.967 | S. cerevisiae deletion strains, locus YLR320W, strain mms22, hits give low values 0.995 | S. cerevisiae deletion strains, locus YLR330W, strain CHS5, hits give low values 1.02 | S. cerevisiae deletion strains, locus YLR342W, strain FKS1 (second series), hits give low values 1.02 | S. cerevisiae deletion strains, locus YLR342W, strain FKS1, hits give low values 0.978 | S. cerevisiae deletion strains, locus YLR357W, strain rsc2, hits give low values 1.03 | S. cerevisiae deletion strains, locus YLR370C, strain arc18, hits give low values 0.977 | S. cerevisiae deletion strains, locus YLR371W, strain rom2, hits give low values 1.01 | S. cerevisiae deletion strains, locus YLR384C, strain iki3, hits give low values 0.975 | S. cerevisiae deletion strains, locus YLR418C, strain cdc73, hits give low values 1 | S. cerevisiae deletion strains, locus YML016C, strain PPZ1, hits give low values 0.998 | S. cerevisiae deletion strains, locus YML032C, strain rad52, hits give low values 0.988 | S. cerevisiae deletion strains, locus YML120C, strain ndi1, hits give low values 0.984 | S. cerevisiae deletion strains, locus YML124C, strain tub3, hits give low values 0.986 | S. cerevisiae deletion strains, locus YMR058W, strain fet3, hits give low values 1 | S. cerevisiae deletion strains, locus YMR078C, strain ctf18, hits give low values 1 | S. cerevisiae deletion strains, locus YMR125W, strain sto1, hits give low values 1 | S. cerevisiae deletion strains, locus YMR129W, hits give low values 0.974 | S. cerevisiae deletion strains, locus YMR205C, strain PFK2, hits give low values 0.975 | S. cerevisiae deletion strains, locus YMR223W, strain ubp8, hits give low values 1 | S. cerevisiae deletion strains, locus YMR231W, strain pep5, hits give low values 1 | S. cerevisiae deletion strains, locus YMR307W, strain GAS1, hits give low values 1.04 | S. cerevisiae deletion strains, locus YNL067W, strain RPL9B, hits give low values 1 | S. cerevisiae deletion strains, locus YNL071W, strain lat1, hits give low values 0.979 | S. cerevisiae deletion strains, locus YNL183C, strain NPR1, hits give low values 0.96 | S. cerevisiae deletion strains, locus YNL209W, strain ssb2, hits give low values 1 | S. cerevisiae deletion strains, locus YNL233W, strain BNI4, hits give low values 0.995 | S. cerevisiae deletion strains, locus YNL248C, strain rpa49, hits give low values 0.926 | S. cerevisiae deletion strains, locus YNL250W, strain rad50, hits give low values 1.01 | S. cerevisiae deletion strains, locus YNL271C, strain bni1, hits give low values 0.984 | S. cerevisiae deletion strains, locus YNL298W, strain CLA4, hits give low values 0.992 | S. cerevisiae deletion strains, locus YNL307C, strain MCK1, hits give low values 0.988 | S. cerevisiae deletion strains, locus YNL322C, strain KRE1 (second series), hits give low values 0.98 | S. cerevisiae deletion strains, locus YNL322C, strain KRE1, hits give low values 1.01 | S. cerevisiae deletion strains, locus YNR049C, strain mso1, hits give low values 0.985 | S. cerevisiae deletion strains, locus YNR052C, strain pop2, hits give low values 0.985 | S. cerevisiae deletion strains, locus YOL012C, strain htz1 1.39 | S. cerevisiae deletion strains, locus YOL147C, strain pex11, hits give low values 0.973 | S. cerevisiae deletion strains, locus YOR001W, strain rrp6, hits give low values 0.956 | S. cerevisiae deletion strains, locus YOR061W, strain CKA2, hits give low values 1.02 | S. cerevisiae deletion strains, locus YOR069W, strain VPS5, hits give low values 1.01 | S. cerevisiae deletion strains, locus YOR070C, strain gyp1, hits give low values 0.99 | S. cerevisiae deletion strains, locus YOR080W, strain dia2, hits give low values 0.979 | S. cerevisiae deletion strains, locus YOR083W, strain WHI5, hits give low values 0.962 | S. cerevisiae deletion strains, locus YOR106W, strain vam3, hits give low values 0.967 | S. cerevisiae deletion strains, locus YOR136W, strain idh2, hits give low values 0.988 | S. cerevisiae deletion strains, locus YOR144C, strain elg1, hits give low values 0.996 | S. cerevisiae deletion strains, locus YOR184W, strain ser1, hits give low values 0.995 | S. cerevisiae deletion strains, locus YOR231W, strain MKK1, hits give low values 1.02 | S. cerevisiae deletion strains, locus YOR265W, strain rbl2, hits give low values 0.982 | S. cerevisiae deletion strains, locus YOR270C, strain vph1, hits give low values 1 | S. cerevisiae deletion strains, locus YOR290C, strain snf2, hits give low values 1 | S. cerevisiae deletion strains, locus YOR316C, strain cot1, hits give low values 0.987 | S. cerevisiae deletion strains, locus YPL051W, strain arl3, hits give low values 0.97 | S. cerevisiae deletion strains, locus YPL078C, strain atp4, hits give low values 0.974 | S. cerevisiae deletion strains, locus YPL106C, strain sse1, hits give low values 0.995 | S. cerevisiae deletion strains, locus YPL240C, strain hsp82, hits give low values 0.991 | S. cerevisiae deletion strains, locus YPL256C, strain CLN2, hits give low values 0.986 | S. cerevisiae deletion strains, locus YPR119W, strain clb2, hits give low values 0.994 | S. cerevisiae deletion strains, locus YPR141C, strain kar3, hits give low values 0.996 | S. cerevisiae deletion strains, locus YPR163C, strain tif3, hits give low values 0.981 | S. cerevisiae deletion strains, locus YPR167C, strain met16, hits give low values 1.01 | S. cerevisiae deletion strains, strain wtn01, hits give low values 0.963 | S. cerevisiae strains, strain wild type, hits give low values 1
